The whole screen tested about 420,000 compounds, of which about 50,000 (12%) were called active. Not shown: some 26% with an inconclusive outcome. Calls come from the whole dose curve; as a rule, active = well fitted inhibition curve with a large enough effect; inconclusive = small, poorly fitted or top-dose-only effect; inactive = flat fitted curve, though single readings scatter. For the sample, actives were picked, then their nearest neighbours and some compounds at random.
Test: qHTS for Inhibitors of human tyrosyl-DNA phosphodiesterase 1 (TDP1): qHTS in cells in presence of CPT; note: nearly all actives have a fitted effect of over 55% in size
Details: chicken DT40 Tdp1-/-;hTDP1 cells + 20 nM CPT, ATP luminescence, 48 h; series mostly up to 46.2 µM; activity change, negative = growth inhibition: at the top concentration
Procedure, shortened: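 Chicken DT40 Tdp1-/- cells complemented with human TDP1, 400 cells/well, exposed to compounds plus 20 nM camptothecin for at least 48 h at 37 C; viability read as ATP content by CellTiter-Glo luminescence.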
In the case of `COc1ccccc1Oc1ccc(N2CC(C(=O)OCC(=O)c3ccc(F)cc3)CC2=O)cc1` (configuration not stated), the “activity change, negative = growth inhibition” value is reported as -3.16% (inactive).
For `CC1CN(/C=C/C(=O)C(F)(F)F)CC(C)O1` (configuration not stated), the “activity change, negative = growth inhibition” value was -1.96% (inactive).
In the case of `Cc1cccn2c(=O)c3cc(C(=O)NC4CCCCC4)sc3nc12`, the “activity change, negative = growth inhibition” value is reported as -26.2% (inactive).
For `COc1ccc(/C=N/Nc2nc3ccccc3c(=O)[nH]2)cc1`, the “activity change, negative = growth inhibition” value was -16.4% (inactive).
For `Cc1ccc(NN=C2C(=O)OC(C)(C)OC2=O)c(C)c1`, the “activity change, negative = growth inhibition” value was 1.15% (inactive).
In the case of `COc1ccccc1CNc1nc2ccc(Cl)cc2n2cnnc12`, the “activity change, negative = growth inhibition” value is reported as 8.74% (inactive).
With `Nn1c(SCC(=O)Nc2nccs2)nnc1-c1ccco1` the “activity change, negative = growth inhibition” value was 7.48% (inactive).
With `CCCn1nc(NS(=O)(=O)c2ccccc2)c2cc3cc(C)ccc3nc21` the “activity change, negative = growth inhibition” value was -16.6% (inactive).
For `O=C(Nc1ccc(-c2nc3cc(NC(=O)c4ccccc4Cl)ccc3o2)cc1)c1ccccc1Cl`, the Potency was 7.31 µM (active).
For `O=C(CN1CCN(C(=O)c2cccc(F)c2)CC1)Nc1ccccc1F`, the “activity change, negative = growth inhibition” value was 0.779% (inactive).
In the case of `CC(CCc1ccccc1)NC(=O)COC(=O)c1ccc(F)cc1` (configuration not stated), the “activity change, negative = growth inhibition” value is reported as 3.85% (inactive).
With `O=C(Cc1ccc(S(=O)(=O)N2CCOCC2)s1)N1CCN(c2ccc(C(F)(F)F)cc2[N+](=O)[O-])CC1` the Potency was 14.6 µM (active).
With `COc1cccc(NC(=O)c2csnn2)c1` the “activity change, negative = growth inhibition” value was 2.54% (inactive).
In the case of `Cc1ccc(S(=O)(=O)c2cn(Cc3ccccc3)c3cc(N4CCCC4)c(F)cc3c2=O)c(C)c1`, the Potency is reported as 20.6 µM (active).
With `CN(CC(=O)Nc1cccc(F)c1)C(=O)C1CSC2(C)CCC(=O)N12` (configuration not stated) the “activity change, negative = growth inhibition” value was 5.41% (inactive).
In the case of `CCOc1ccc(CNC(=O)Cn2cc3c(n2)-c2c(oc(C(=O)N4CCCC4)c2C)CC3)cc1`, the Potency is reported as 29.1 µM (active).
For `COC(=O)[C@@H]1CCCN1C(=O)c1cc(COc2cccc3cccnc23)on1`, the “activity change, negative = growth inhibition” value was -13.8% (inactive).
In the case of `O=C(Cn1cc(C(F)(F)F)ccc1=O)Nc1ccc2c(c1)OCCO2`, the “activity change, negative = growth inhibition” value is reported as 2.89% (inactive).
With `COc1ccc(CN2CCCC(CNC(=O)c3ccc(F)cc3)C2)cc1OC` (configuration not stated) the “activity change, negative = growth inhibition” value was -25.5% (inactive).
For `Cc1ccc(CNC(=O)C2CCCN2S(=O)(=O)c2ccc3c(c2)C(C)(C)C(=O)N3C)cc1` (configuration not stated), the “activity change, negative = growth inhibition” value was -4.08% (inactive).
With `CCCCC(O)C1=C[N+](=O)CC=C1` (configuration not stated) the “activity change, negative = growth inhibition” value was 2.01% (inactive).
For `COC(=O)C[C@H]1C=C[C@@H](NS(=O)(=O)c2ccc(C)cc2)[C@@H](CO)O1`, the “activity change, negative = growth inhibition” value was 13.9% (inactive).
For `Cc1nccn1-c1ccc(NC(=O)[C@H]2O[C@@H](n3cnc4c(N)ncnc43)[C@H](O)[C@@H]2O)cc1`, the “activity change, negative = growth inhibition” value was 1.02% (inactive).
In the case of `Cc1nccn1CCC1CCCCN1C(=O)CCc1nnc(-c2ccsc2)o1` (configuration not stated), the “activity change, negative = growth inhibition” value is reported as -0.241% (inactive).
With `COc1cc2c(cc1OC)C(=O)NCC(C)(C)O2` the “activity change, negative = growth inhibition” value was -1.92% (inactive).
In the case of `Cc1ccc(Nc2nc(N3CCOCC3)nc(N3CCOCC3)n2)cc1Cl`, the Potency is reported as 23.1 µM (active).
For `Cc1ccc(S(=O)(=O)N[C@H]2CCC[C@@H]2O)cc1`, the “activity change, negative = growth inhibition” value was 23.7% (inactive).
With `CCCCNC(=O)C[C@@H]1C[C@@]2(C(=O)OCC)CCC=C2N(Cc2ccco2)C1=O` the “activity change, negative = growth inhibition” value was -11.1% (inactive).
In the case of `O=C1N[C@@H](c2ccccc2)COC(=O)[C@H](Cc2ccc(F)cc2)C/C=C\C[C@@H]1CC(=O)N(CCO)Cc1ccccc1`, the Potency is reported as 23.1 µM (active).
In the case of `CC(C)c1cc(CN2CCOCC2)cc(C(C)C)c1O`, the “activity change, negative = growth inhibition” value is reported as 13.7% (inactive).
With `Cc1ccccc1Cn1nc(C)c(NC(=O)C(F)(F)F)c1C` the “activity change, negative = growth inhibition” value was 7.52% (inactive).
With `Cc1ccccc1S(=O)(=O)NC(=O)C1(C)CCN1C(=O)C1(c2ccc(Cl)cc2)CC1` (configuration not stated) the “activity change, negative = growth inhibition” value was -23.7% (inactive).
For `O=C1C=C(c2cccc(Br)c2)C[C@@H](c2ccc(F)cc2)C1`, the “activity change, negative = growth inhibition” value was -29.7% (inactive).
In the case of `O=c1cnnc(Nc2ccccc2)[nH]1`, the “activity change, negative = growth inhibition” value is reported as -1.22% (inactive).
With `CC1Cn2c(nnc2-c2cccs2)S1` (configuration not stated) the “activity change, negative = growth inhibition” value was -6.6% (inactive).
For `CCCCSc1ncnc2c1sc1nc(N3CCOCC3)c3c(c12)CCCC3`, the “activity change, negative = growth inhibition” value was -0.216% (inactive).
For `Cc1ccc(S(=O)(=O)N(CCCN(C)C)Cc2ccc3c(c2)OCO3)cc1`, the Potency was 16.4 µM (active).
With `COCCn1c(=O)c(-c2ccccc2)nc2cnc(N3CCOCC3)nc21` the “activity change, negative = growth inhibition” value was 1.6% (inactive).
With `CCC(=O)Nc1ccc(C(=O)CSc2nnc(CNc3ccc(Cl)cc3)o2)cc1OC` the Potency was 20.6 µM (active).
In the case of `CC1(C)C(C=C(Cl)Cl)C1C(=O)NC(O)C(=O)c1ccccc1` (configuration not stated), the “activity change, negative = growth inhibition” value is reported as 2.14% (inactive).
In the case of `Cc1ccc(Cn2c(SCC(=O)N/N=C/c3ccccc3OCC(=O)O)nc3ccccc32)cc1`, the “activity change, negative = growth inhibition” value is reported as -7.54% (inactive).
In the case of `O=c1/c(=C/c2ccc(CNS(=O)(=O)c3ccccc3)o2)sc2n1CCN=2`, the “activity change, negative = growth inhibition” value is reported as -26.8% (inactive).
For `Cc1ccccc1Nc1nc(N)nc(CSc2ccccc2)n1`, the “activity change, negative = growth inhibition” value was 11.7% (inactive).
In the case of `Cc1nc([N+](=O)[O-])cn1CC(=O)Nc1ccc2c(c1)OCO2`, the “activity change, negative = growth inhibition” value is reported as 29% (inactive).
For `COc1ccccc1Cn1c(CO)nc2ccccc21`, the “activity change, negative = growth inhibition” value was -7.97% (inactive).
For `CCNC(=S)NCC`, the “activity change, negative = growth inhibition” value was 8.89% (inactive).
With `CC(C)(C)c1ccc(C(=O)NCCn2c(N)c(C#N)c3nc4ccccc4nc32)cc1` the Potency was 23.1 µM (active).
With `CCCS(=O)(=O)NC(=O)C1(C)CCCN(C(=O)c2cccs2)C1` (configuration not stated) the “activity change, negative = growth inhibition” value was 9.56% (inactive).
With `CCc1noc(C)c1C(=O)OCC(=O)c1ccc(NC(=O)CC(C)C)cc1` the Potency was 20.6 µM (active).
In the case of `Cc1ccc(CC2CC(=O)N(c3nc(C)cc(C)n3)C2=O)cc1` (configuration not stated), the “activity change, negative = growth inhibition” value is reported as 16.3% (inactive).
For `Cc1nc(-c2ccccc2)sc1C(=O)/C=C/N(C)C`, the Potency was 23.1 µM (active).
With `CC(C)(C)NC(=O)NC(=O)COC(=O)Cc1ccc(Cl)cc1Cl` the “activity change, negative = growth inhibition” value was 0.66% (inactive).
With `CCN(CC)S(=O)(=O)c1cccc(C(=O)NCC(=O)OCC(=O)NCc2ccccc2)c1` the “activity change, negative = growth inhibition” value was -13.6% (inactive).
For `CCOC(=O)C1CCCN(C(=O)Cn2ncc3c(=O)oc4ccc(C)cc4c32)C1` (configuration not stated), the “activity change, negative = growth inhibition” value was -12.6% (inactive).
For `O=CNc1cc(-c2ccc(C(=O)N3CCOCC3)cc2)cn2c(-c3ccc(F)cc3)cnc12`, the Potency was 20.6 µM (active).
For `NC(=O)c1cc(-c2cccnc2)nc2ccc(Br)cc12`, the “activity change, negative = growth inhibition” value was -19.6% (inactive).
For `O=C(NCCN1CCOCC1)/C(=C/c1ccc(F)cc1)NC(=O)c1ccccc1`, the “activity change, negative = growth inhibition” value was -3.57% (inactive).
In the case of `CN=C1S/C(=C\c2c(OC)cc(OC)cc2OC)C(=O)N1C`, the “activity change, negative = growth inhibition” value is reported as 12.4% (inactive).
In the case of `O=C(CCc1nc(CN2CCN(S(=O)(=O)c3ccc(F)cc3)CC2)no1)N1CCCCC1`, the “activity change, negative = growth inhibition” value is reported as -5.76% (inactive).
In the case of `O=C1CCc2cc(S(=O)(=O)Nc3ccc(C(F)(F)F)cc3)cc3c2N1CC3`, the “activity change, negative = growth inhibition” value is reported as -19% (inactive).
With `COC(=O)c1ccc(CSc2nc3cc(Cl)ccc3o2)cc1` the “activity change, negative = growth inhibition” value was -6.06% (inactive).
For `Cc1ccc(S(=O)(=O)N(C)C)cc1NC(=O)c1ccccc1Br`, the “activity change, negative = growth inhibition” value was 9.43% (inactive).
In the case of `O=C(CSc1nc2ccccc2c(=O)n1CCCO)NC1CC1`, the “activity change, negative = growth inhibition” value is reported as -3.57% (inactive).
In the case of `CCOc1cc(C(=S)N2CCOCC2)ccc1OS(=O)(=O)c1ccc(Br)cc1`, the “activity change, negative = growth inhibition” value is reported as 0.241% (inactive).
For `Cc1nn(CC(=O)NCc2ccccn2)c(C)c1[N+](=O)[O-]`, the “activity change, negative = growth inhibition” value was 11.2% (inactive).
In the case of `C[n+]1cccc(C(=O)O)c1`, the “activity change, negative = growth inhibition” value is reported as -7.01% (inactive).
With `CCCc1nc(-c2cc3cc(C)ccc3[nH]c2=O)no1` the “activity change, negative = growth inhibition” value was -11.1% (inactive).

Source: PubChem BioAssay AID686979 (National Center for Advancing Translational Sciences (NCATS), 2013)
% is set by controls: 0 for no effect and ±100 for the full control effect; potency is the fitted concentration of half-maximal effect.
